Measles CPE: protection of cells from measles virus; Measles virus-infected cells, CPE protection, absorbance; AID 841; protection (pct of control), % at 4 µM; 140,000 compounds, 1.5% hits; in the data active = protection mostly above about 24%, no sharp cut-off; inactive = mostly below about 26%
CYP2C19 activ: activators of human cytochrome P450 2C19 | P33261 | recombinant CYP2C19, luciferin-H EGE luminescence; stronger effect = higher value; 0 = fully inhibited enzyme, 1 = untreated enzyme | activation factor at 5 µM | 96,000 tested, under 10 active | AID 1025;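 active = activation factor of at least 2 at 5 µM in the primary screen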;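 note: 0 = wells with 2.5 mM tranylcypromine and 1 = vehicle-only wells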
Target sequence (P33261 whole entry, looked up): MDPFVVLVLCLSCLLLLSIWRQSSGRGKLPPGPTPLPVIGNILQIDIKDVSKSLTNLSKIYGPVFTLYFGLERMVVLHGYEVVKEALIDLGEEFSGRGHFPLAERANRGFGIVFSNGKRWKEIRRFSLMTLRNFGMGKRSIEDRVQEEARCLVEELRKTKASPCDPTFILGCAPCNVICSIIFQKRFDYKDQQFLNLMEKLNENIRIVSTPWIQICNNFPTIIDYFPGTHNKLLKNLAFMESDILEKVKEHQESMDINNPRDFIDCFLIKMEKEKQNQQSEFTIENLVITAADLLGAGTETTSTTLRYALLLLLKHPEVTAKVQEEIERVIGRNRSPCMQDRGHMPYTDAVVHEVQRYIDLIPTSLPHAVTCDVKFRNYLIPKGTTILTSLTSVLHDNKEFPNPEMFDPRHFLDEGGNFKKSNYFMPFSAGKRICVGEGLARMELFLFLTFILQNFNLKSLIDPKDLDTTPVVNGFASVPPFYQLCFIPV
CYP2C9 act: activators of human CYP2C9; P11712; recombinant CYP2C9, luciferin-H conversion, luminescence; stronger effect = higher value; factor 1 = untreated enzyme, 0 = blocked; activation factor at 5 µM; 96,000 compounds, 1.4% hits; AID 1024;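 active = activation factor of 2 or more for CYP2C9 at a 5 µM dose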;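 note: 0 = sulfaphenazole-blocked wells and 1 = vehicle-only wells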
CYP2C9 inhib: blocks human cytochrome P450 2C9 | CYP2C9 Supersomes, luciferin-H conversion, luminescence | inhibition, % at 5 µM | 96,000 compounds, 20% hits | AID 777;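 active = blocking of liver enzyme CYP2C9 beyond about 50% at 5 µM, limit read from the data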
CYP2C19 inhib: human CYP2C19 inhibition | CYP2C19 Supersomes, luciferin-H EGE luminescence, 30 min | inhibition, % at 5 µM | 96,000 compounds, 21% hits | AID 778;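 active = CYP2C19 inhibition above a set limit at 5 µM in the primary screen, cut at about 50% in these data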;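 note: plate controls were negative control wells for no effect and 2.5 mM tranylcypromine positive control for full effect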
The depositor's hits bear a star; · = not tested or not shown. Only some compounds are listed: those with a hit (about 22% of all), similar ones and a draw of the others.

SMILES	Measles CPE	CYP2C19 activ	CYP2C9 act	CYP2C9 inhib	CYP2C19 inhib
Cc1noc(C)c1COc1cccc(C(=O)NCc2cccc(Cl)c2)c1	24	0.6	0.5	52*	42
Cc1cccc(C)c1OCC(=O)N/N=C/c1cc2c(cc1[N+](=O)[O-])OCO2	11	0.5	0.6	36	48
COc1cc(NC(=O)CSc2nc3ccccc3c(=O)n2C)ccc1NC(=O)c1ccco1	16	1	0.9	14	0
O=C(CCCOc1ccc(Cl)cc1Cl)N1CCN(c2ccccn2)CC1	3	0.2	0.6	43	76*
CN(C)CCCC(C)(O)C(Cc1ccccc1)c1ccccc1 (configuration not stated)	4	·	·	·	·
O=C(COc1ccc(Cl)cc1)NC1CCSC1=O (configuration not stated)	7	0.3	0.7	26	65*
CC(CCc1ccccc1)NC(=O)c1cccs1 (configuration not stated)	4	0.4	0.3	72*	57*
Cc1ccccc1-c1coc2cc(O)ccc2c1=O	7	0.8	2.5*	-147	21
CCCCc1cc(=O)oc2cc(C)c(CN3CCCC3)c(O)c12	6	0.5	0.4	58*	50
Cc1ccccc1-c1nc(CS(=O)(=O)CC(=O)NCc2ccc3c(c2)OCO3)c(C)o1	13	1	0.7	31	4
C(=C\c1ccccc1)/CNn1cnnc1	19	·	·	·	·
COc1ccc(C(C(=O)NC2CCCC2)N(CCN2CCOCC2)C(=O)c2ccc(OC)c(OC)c2)cc1 (configuration not stated)	6	1.2	1.3	-32	-25
N#Cc1c(-c2ccco2)nc(SCC(=O)Nc2cccc(Cl)c2)[nH]c1=O	8	0.4	0	99*	60*
CCOC(=O)c1ccc(NS(=O)(=O)c2ccc(SC)cc2)cc1	11	1	0.5	46	0
Cc1nc(CCN2C(=O)c3ccccc3C2=O)cs1	7	0.3	0.8	19	70*
COc1ccc(CCN2C(=O)CC(NNC(=O)c3ccccc3Br)C2=O)cc1 (configuration not stated)	32	·	·	·	·
CC(NC(=O)c1ccccc1)c1ccc(F)cc1 (configuration not stated)	8	·	·	·	·
O=C(CSc1nnc(-c2ccncc2)n1Cc1ccco1)Nc1nccs1	3	·	·	·	·
O=C(Cn1c(=O)c2c(ncn2C2CCCC2)n(Cc2ccccc2)c1=O)N1CCc2ccccc21	3	0.9	0.9	13	11
Cn1ccnc1SCC(=O)NC12CC3CC(CC(C3)C1)C2	14	0.1	0.9	5	92*
CCc1ccc(S(=O)(=O)NCc2csc(-c3cccnc3)n2)s1	7	·	·	·	·
CCOC(=O)c1cccc(NC(=O)CN2CCN(c3ccc(OC)cc3)CC2)c1	6	0.5	0.3	73*	54*
O=C(Cc1ccccc1)NCCc1ccc(Cl)cc1Cl	3	·	·	·	·
CCN(CC)S(=O)(=O)c1ccc(N2CCCCC2)c(C(=O)Nc2ccccc2N2CCOCC2)c1	4	0.4	0.6	36	59*
Cc1ccc(C)c(S(=O)(=O)C(C#N)c2nc3ccccc3nc2N2CC(C)OC(C)C2)c1 (configuration not stated)	9	0.5	0	99*	52*
SMILES	Measles CPE	CYP2C19 activ	CYP2C9 act	CYP2C9 inhib	CYP2C19 inhib
COc1ccc(OC)c(NC(=O)C2CCCN(S(=O)(=O)c3cccc4cccnc34)C2)c1 (configuration not stated)	10	0.3	0.8	17	69*
CCNS(=O)(=O)c1cc(OC)ccc1OC	7	0.1	0.1	90*	85*
CCC(Oc1ccccc1)C(=O)N1CC(C)CC(C)C1 (configuration not stated)	7	0.5	0.9	12	51*
COC(=O)c1c(NC(=O)CC2SC(N)=NC2=O)sc2c1CCC(C(C)(C)C)C2 (configuration not stated)	4	·	·	·	·
Cc1cccc(NC(=S)NCCC(C)C)c1	4	·	·	·	·
CCCCN(c1ccccc1)c1ncnc2nc[nH]c12	11	1	1.2	-18	-4
CC(/C=N\N1CCN(c2ccc(Cl)cc2)CC1)=C\c1ccccc1	5	1	1	-2	2
O=C(Nc1ccc(NC(=O)C2CCCCC2)nc1)c1ccco1	6	0.4	0.7	32	61*
COc1ccc([N+](=O)[O-])cc1NC(=O)Nc1ccccc1	8	·	·	·	·
O=C(Nc1cc(Sc2nc3ccccc3s2)cc([N+](=O)[O-])c1)c1ccccc1F	5	0.6	0.3	71*	36
COc1ccc(N2CCN(C(CNS(=O)(=O)c3cccs3)c3cccnc3)CC2)cc1 (configuration not stated)	5	0.3	0.4	56*	69*
CCOC(=O)C1(P(=O)(c2ccc(Cl)cc2)c2ccc(Cl)cc2)CCC1	11	0.2	0.7	29	80*
Cc1coc2c(C)c3oc(=O)c4c(c3cc12)CCCC4	·	0.6	0.5	47	42
c1ccc2c(Oc3ccc4c(c3)OCO4)nncc2c1	15	0.4	0.9	5	62*
O=C(NC1CCCC1)c1ccc(CSCc2ccccc2F)o1	13	0.1	0.1	86*	92*
COc1ccc2c(CSc3nc4nc(C)cc(C)n4n3)cc(=O)oc2c1	4	0.3	0.2	85*	72*
Cc1cc(OCC(=O)N2CCc3ccccc3C2)c2c(-c3ccccc3)cc(=O)oc2c1	3	0.1	0	97*	86*
O=C(c1ccc(S(=O)(=O)N2CCCCC2)cc1)N1CCCc2ccccc21	9	0.7	0.2	76*	27
COC(=O)Cc1c(C)c2ccc(OC(=O)c3ccccc3)cc2oc1=O	14	1	1.1	-9	0
CCn1c(CNC(=O)Cc2ccc(OC)cc2)nnc1SCCOc1ccccc1	2	0.9	0.9	10	8
CC(C)(C)n1nc2c(c1NC(=O)c1ccc(Br)o1)CS(=O)C2 (configuration not stated)	4	0.9	0.9	10	5
O=C(CSc1nnc(-c2cccs2)n1-c1ccccc1)N1CCOCC1	38*	1.1	1	-2	-6
Cn1c(C(=O)N2CCN(c3nc4ccccc4s3)CC2)cc2sccc21	10	1.1	1.2	-23	-7
N#CC1=C(N)NC(SCc2ccccc2)=C(C#N)C12CCCCC2	5	0	0	100*	100*
COc1cc(/C(C#N)=C/c2ccccc2)c([N+](=O)[O-])cc1OC	14	·	·	·	·
O=C1CC(SC2=NCCS2)C(=O)N1c1ccc(Cl)cc1 (configuration not stated)	9	·	·	·	·
Cn1c(=O)oc2cc(S(=O)(=O)NCc3ccccc3)ccc21	20	0.4	1.7	-68	59*
CC(Oc1ccc(Cl)cc1Cl)C(=O)NN=C1CCN(C)CC1 (configuration not stated)	1	·	·	·	·
CCOC(=O)C1=C(N)N(c2ccc(N3CCCCC3)cc2)C(=O)C1	20	0.6	1.5	-47	39
O=c1c(-c2nnc(SCc3ccc(Cl)cc3)o2)cccn1Cc1ccccc1	26	0.1	0.6	45	91*
